# Measurements published in ChEMBL document CHEMBL1961873, “Compounds: GSK PKIS; Assays: Nanosyn kinase panel” (2012).
# Legend:
# [1] = target: Fibroblast growth factor receptor 4 (Homo sapiens) (UniProt P22455); details: at 1 µM;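 also: reported figure is the averaged percent inhibition of FGFR4, from the GSK PKIS kinase screening panel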
# [2] = target: Tyrosine-protein kinase Fgr (Homo sapiens) (UniProt P09769); details: at 0.1 µM
# [3] = target: Tyrosine-protein kinase Fgr (Homo sapiens) (UniProt P09769); details: at 1 µM
# [4] = target: Vascular endothelial growth factor receptor 1 (Homo sapiens) (UniProt P17948); details: at 0.1 µM
# [5] = target: Vascular endothelial growth factor receptor 1 (Homo sapiens) (UniProt P17948); details: at 1 µM
# [6] = target: Receptor-type tyrosine-protein kinase FLT3 (Homo sapiens) (UniProt P36888); details: at 0.1 µM
# [7] = target: Receptor-type tyrosine-protein kinase FLT3 (Homo sapiens) (UniProt P36888); details: at 1 µM
# [8] = target: Non-receptor tyrosine-protein kinase TYK2 (Homo sapiens) (UniProt P29597); details: at 1 µM;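 also: values are mean percent inhibition of TYK2 kinase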
# [9] = target: T1, Tyrosine-protein kinase receptor TYRO3 (Homo sapiens) (UniProt Q06418); details: at 0.1 µM
# T1 sequence (whole entry): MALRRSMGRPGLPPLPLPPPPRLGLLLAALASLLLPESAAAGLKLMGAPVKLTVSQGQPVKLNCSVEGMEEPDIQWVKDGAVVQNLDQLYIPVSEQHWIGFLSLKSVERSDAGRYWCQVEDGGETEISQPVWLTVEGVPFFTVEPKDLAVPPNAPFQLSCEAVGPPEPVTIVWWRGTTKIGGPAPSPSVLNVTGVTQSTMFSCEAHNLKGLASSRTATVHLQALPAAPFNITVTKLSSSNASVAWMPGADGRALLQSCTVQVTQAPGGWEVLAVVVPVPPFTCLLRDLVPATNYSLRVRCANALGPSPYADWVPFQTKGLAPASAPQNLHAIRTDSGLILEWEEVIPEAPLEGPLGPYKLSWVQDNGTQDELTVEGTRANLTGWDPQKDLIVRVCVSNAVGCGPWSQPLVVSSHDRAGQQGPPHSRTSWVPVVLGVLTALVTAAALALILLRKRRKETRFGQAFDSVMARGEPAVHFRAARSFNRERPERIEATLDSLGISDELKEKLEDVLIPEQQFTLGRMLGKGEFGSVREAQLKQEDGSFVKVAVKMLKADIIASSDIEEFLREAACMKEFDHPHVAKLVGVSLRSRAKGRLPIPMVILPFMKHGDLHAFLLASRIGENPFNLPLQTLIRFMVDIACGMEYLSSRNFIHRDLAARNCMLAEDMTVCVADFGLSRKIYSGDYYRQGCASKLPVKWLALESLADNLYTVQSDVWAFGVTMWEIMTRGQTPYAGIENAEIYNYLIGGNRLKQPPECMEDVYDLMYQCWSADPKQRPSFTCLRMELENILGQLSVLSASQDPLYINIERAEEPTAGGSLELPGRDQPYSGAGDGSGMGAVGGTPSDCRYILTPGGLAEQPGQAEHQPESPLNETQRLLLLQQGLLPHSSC
# [10] = target: T1, Tyrosine-protein kinase receptor TYRO3 (Homo sapiens); details: at 1 µM
# [11] = target: Tyrosine-protein kinase Yes (Homo sapiens) (UniProt P07947); details: at 0.1 µM
# [12] = target: Tyrosine-protein kinase Yes (Homo sapiens) (UniProt P07947); details: at 1 µM
# [13] = target: T2, Tyrosine-protein kinase ZAP-70 (Homo sapiens) (UniProt P43403); details: at 0.1 µM
# T2 sequence (whole entry): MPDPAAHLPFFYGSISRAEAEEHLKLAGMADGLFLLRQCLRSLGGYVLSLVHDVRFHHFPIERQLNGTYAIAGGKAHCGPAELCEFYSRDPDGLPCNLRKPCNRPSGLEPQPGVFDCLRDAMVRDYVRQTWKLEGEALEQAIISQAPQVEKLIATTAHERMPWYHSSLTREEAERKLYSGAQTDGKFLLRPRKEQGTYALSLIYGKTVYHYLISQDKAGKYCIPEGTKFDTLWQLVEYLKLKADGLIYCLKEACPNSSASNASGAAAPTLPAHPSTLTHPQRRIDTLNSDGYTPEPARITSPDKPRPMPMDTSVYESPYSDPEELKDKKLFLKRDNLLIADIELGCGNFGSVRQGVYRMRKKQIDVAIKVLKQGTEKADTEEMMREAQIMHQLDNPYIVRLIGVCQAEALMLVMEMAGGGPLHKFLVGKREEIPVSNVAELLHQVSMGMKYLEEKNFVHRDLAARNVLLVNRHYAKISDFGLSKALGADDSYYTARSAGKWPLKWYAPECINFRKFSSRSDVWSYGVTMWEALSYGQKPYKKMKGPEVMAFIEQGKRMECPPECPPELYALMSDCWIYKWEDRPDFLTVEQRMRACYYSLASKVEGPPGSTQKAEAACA
# [14] = target: T2, Tyrosine-protein kinase ZAP-70 (Homo sapiens); details: at 1 µM
# [15] = target: Serine/threonine-protein kinase B-raf (Homo sapiens) (UniProt P15056); details: at 0.1 µM
# [16] = target: Serine/threonine-protein kinase B-raf (Homo sapiens) (UniProt P15056); details: at 1 µM
# [17] = test system: Serine/threonine-protein kinase B-raf (Homo sapiens), P15056 [V600E]; details: at 0.1 µM
# [18] = test system: Serine/threonine-protein kinase B-raf (Homo sapiens), P15056 [V600E]; details: at 1 µM
# [19] = target: RAF proto-oncogene serine/threonine-protein kinase (Homo sapiens) (UniProt P04049); details: at 0.1 µM;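 also: values are mean CRAF kinase inhibition from profiling of the GSK Published Kinase Inhibitor Set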
# [20] = test system: T3, Receptor-type tyrosine-protein kinase FLT3 (Homo sapiens), P36888 [D835Y]; details: at 0.1 µM
# T3 sequence (whole entry): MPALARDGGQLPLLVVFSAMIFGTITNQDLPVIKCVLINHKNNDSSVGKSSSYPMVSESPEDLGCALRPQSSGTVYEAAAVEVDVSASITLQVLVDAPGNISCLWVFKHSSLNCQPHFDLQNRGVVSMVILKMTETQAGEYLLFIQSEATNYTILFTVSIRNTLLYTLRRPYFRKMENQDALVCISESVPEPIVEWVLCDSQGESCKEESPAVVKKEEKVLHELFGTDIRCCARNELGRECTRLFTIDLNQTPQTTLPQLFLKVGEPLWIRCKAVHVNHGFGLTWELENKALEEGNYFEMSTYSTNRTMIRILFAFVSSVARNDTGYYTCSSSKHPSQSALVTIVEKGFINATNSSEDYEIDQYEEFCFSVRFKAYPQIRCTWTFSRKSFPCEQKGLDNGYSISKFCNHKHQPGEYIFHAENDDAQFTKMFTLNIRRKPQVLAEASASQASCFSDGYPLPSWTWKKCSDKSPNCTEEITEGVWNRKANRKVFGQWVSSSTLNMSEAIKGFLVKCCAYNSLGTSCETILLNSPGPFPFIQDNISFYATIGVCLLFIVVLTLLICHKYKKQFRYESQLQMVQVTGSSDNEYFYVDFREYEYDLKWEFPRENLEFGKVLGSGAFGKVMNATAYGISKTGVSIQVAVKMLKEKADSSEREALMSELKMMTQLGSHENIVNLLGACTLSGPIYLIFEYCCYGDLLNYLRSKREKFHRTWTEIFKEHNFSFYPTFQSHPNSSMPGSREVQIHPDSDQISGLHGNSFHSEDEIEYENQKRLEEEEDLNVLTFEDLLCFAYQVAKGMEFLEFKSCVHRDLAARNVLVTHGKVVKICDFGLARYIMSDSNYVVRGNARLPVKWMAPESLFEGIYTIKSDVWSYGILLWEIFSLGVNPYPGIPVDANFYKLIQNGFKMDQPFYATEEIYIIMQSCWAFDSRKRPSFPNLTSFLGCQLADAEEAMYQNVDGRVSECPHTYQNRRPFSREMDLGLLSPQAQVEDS
# Sequence of Serine/threonine-protein kinase B-raf (Homo sapiens) (P15056 whole entry): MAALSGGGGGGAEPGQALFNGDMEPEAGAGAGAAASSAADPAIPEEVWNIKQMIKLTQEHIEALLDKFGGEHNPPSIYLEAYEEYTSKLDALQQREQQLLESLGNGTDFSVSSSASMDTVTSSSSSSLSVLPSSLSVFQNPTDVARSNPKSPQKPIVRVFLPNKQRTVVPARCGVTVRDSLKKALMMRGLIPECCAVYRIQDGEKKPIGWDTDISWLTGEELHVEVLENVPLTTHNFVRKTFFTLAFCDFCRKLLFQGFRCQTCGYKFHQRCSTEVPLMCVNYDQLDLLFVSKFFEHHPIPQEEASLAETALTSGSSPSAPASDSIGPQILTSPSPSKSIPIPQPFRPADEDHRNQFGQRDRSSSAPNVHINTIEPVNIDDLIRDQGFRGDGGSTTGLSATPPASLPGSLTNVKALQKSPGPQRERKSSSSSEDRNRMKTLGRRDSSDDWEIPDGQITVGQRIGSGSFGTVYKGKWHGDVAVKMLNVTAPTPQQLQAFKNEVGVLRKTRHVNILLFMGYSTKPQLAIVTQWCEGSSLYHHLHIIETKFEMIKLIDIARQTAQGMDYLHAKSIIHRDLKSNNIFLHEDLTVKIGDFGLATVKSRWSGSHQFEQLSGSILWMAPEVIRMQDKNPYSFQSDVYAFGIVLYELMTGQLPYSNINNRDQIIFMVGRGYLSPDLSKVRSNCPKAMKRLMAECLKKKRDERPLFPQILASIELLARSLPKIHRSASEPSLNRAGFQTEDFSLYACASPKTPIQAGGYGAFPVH
# Sequence of RAF proto-oncogene serine/threonine-protein kinase (Homo sapiens) (P04049 whole entry): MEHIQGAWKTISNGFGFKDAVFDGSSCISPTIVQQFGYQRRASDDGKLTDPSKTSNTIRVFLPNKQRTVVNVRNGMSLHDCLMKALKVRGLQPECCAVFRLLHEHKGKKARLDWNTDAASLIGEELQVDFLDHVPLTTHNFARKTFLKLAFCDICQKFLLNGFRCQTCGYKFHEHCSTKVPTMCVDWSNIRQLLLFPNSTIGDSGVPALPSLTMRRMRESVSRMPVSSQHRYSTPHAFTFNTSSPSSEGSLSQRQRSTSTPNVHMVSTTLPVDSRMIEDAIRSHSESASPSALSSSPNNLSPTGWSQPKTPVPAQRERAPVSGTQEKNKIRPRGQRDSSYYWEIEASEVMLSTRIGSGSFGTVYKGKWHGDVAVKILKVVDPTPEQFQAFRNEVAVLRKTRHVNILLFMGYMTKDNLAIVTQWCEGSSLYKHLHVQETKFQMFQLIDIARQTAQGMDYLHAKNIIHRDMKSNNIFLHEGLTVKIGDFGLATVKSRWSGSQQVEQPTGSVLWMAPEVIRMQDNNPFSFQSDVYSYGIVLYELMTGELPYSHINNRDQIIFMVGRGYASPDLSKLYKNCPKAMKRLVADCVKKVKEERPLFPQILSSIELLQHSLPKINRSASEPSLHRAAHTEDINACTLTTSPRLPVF
# Sequence of Non-receptor tyrosine-protein kinase TYK2 (Homo sapiens) (P29597 whole entry): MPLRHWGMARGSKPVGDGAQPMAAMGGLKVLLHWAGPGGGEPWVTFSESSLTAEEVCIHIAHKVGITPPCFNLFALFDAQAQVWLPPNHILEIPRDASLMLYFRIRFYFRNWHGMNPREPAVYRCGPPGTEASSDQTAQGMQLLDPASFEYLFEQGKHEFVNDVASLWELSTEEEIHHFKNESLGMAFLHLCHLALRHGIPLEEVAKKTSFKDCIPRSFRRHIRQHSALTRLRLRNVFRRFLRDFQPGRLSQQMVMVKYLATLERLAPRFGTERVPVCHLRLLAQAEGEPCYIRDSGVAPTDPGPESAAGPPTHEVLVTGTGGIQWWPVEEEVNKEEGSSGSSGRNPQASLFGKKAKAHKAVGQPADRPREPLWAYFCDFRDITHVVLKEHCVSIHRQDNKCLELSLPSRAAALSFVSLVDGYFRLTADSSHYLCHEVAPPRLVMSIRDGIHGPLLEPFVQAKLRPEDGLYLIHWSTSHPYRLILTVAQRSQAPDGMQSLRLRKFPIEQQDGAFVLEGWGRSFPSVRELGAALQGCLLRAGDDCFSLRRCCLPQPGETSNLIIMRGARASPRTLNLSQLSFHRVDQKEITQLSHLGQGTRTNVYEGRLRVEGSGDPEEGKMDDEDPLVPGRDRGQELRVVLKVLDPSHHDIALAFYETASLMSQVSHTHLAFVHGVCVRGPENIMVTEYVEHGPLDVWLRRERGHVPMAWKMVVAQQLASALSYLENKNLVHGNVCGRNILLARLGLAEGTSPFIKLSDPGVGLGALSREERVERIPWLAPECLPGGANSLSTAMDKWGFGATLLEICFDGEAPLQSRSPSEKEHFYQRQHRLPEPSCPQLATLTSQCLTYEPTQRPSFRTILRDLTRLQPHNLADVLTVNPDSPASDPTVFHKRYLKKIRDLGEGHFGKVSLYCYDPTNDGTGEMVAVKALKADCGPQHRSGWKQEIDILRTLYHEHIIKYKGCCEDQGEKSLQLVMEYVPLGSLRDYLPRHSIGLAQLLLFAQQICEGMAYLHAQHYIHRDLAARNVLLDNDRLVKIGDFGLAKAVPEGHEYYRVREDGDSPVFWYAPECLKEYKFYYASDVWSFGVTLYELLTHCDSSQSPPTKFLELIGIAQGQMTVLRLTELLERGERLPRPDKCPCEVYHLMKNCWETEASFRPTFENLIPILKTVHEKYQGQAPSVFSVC
# Sequence of Tyrosine-protein kinase Fgr (Homo sapiens) (P09769 2-529 limits assumed): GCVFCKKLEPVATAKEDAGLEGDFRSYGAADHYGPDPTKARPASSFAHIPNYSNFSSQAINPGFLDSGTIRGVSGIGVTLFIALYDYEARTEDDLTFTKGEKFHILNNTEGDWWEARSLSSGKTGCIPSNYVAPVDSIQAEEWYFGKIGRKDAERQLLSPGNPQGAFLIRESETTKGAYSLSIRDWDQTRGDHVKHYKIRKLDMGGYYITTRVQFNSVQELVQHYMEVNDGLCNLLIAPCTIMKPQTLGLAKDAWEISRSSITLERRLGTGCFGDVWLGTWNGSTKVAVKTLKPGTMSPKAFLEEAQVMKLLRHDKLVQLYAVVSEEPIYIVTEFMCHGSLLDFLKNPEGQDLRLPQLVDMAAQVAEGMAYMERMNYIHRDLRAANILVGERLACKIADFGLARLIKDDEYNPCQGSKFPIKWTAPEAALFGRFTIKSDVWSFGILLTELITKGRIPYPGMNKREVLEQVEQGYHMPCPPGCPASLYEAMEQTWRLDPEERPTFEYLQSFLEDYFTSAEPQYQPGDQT
# Sequence of Vascular endothelial growth factor receptor 1 (Homo sapiens) (P17948 whole entry): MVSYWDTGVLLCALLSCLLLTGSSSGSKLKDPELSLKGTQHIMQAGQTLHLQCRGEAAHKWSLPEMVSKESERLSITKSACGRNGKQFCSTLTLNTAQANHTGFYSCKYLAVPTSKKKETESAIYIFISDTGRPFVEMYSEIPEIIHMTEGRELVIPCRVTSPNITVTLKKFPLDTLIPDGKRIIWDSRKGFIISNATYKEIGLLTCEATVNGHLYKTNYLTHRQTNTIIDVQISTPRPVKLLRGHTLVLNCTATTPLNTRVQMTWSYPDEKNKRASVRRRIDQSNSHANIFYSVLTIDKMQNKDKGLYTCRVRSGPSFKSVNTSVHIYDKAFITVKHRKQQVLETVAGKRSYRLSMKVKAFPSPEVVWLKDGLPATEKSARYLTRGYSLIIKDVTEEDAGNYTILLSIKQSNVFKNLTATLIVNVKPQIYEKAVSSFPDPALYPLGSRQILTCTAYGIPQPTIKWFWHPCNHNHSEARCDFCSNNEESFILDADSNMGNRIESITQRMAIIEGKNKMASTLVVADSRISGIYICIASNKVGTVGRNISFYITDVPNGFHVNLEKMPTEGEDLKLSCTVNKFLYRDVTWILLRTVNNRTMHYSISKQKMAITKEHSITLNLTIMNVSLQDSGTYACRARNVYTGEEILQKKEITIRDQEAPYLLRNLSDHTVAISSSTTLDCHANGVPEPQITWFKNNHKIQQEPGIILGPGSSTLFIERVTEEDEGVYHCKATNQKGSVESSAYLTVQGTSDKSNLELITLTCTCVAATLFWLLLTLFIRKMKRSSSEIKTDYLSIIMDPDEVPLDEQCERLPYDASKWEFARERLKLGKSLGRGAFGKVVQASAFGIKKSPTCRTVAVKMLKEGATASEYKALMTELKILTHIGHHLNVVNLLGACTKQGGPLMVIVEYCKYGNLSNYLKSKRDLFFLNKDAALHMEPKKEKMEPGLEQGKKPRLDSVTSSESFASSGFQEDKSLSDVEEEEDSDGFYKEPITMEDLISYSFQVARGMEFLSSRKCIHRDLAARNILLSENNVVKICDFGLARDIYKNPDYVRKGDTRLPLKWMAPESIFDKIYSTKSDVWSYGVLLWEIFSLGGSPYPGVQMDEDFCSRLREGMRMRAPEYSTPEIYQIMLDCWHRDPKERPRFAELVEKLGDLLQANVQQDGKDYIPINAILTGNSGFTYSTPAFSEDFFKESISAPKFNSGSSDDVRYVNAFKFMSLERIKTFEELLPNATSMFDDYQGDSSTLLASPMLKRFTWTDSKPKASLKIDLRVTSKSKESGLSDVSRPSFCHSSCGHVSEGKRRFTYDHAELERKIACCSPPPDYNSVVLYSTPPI
# Sequence of Tyrosine-protein kinase Yes (Homo sapiens) (P07947 2-543 limits assumed): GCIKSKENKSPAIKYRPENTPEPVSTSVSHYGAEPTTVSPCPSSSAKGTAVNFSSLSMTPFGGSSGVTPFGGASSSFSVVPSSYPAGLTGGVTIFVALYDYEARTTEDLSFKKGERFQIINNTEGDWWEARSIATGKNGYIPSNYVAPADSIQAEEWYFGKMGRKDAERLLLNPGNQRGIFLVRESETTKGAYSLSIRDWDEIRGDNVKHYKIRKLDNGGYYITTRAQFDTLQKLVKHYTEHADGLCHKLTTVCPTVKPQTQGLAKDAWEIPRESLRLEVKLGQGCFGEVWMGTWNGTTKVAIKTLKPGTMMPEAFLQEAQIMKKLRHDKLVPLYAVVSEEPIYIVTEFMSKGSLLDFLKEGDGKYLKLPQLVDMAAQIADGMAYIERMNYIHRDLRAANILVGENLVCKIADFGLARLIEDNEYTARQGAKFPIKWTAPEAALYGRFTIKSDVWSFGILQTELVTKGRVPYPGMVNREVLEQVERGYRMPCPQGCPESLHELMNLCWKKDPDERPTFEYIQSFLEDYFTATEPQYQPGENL
# Sequence of Serine/threonine-protein kinase B-raf (Homo sapiens), P15056 [V600E] (P15056 whole entry V600E): as the sequence (P15056 whole entry) above, with V600E counted along it
SMILES,inhibition [1] [%],inhibition [2] [%],inhibition [3] [%],inhibition [4] [%],inhibition [5] [%],inhibition [6] [%],inhibition [7] [%],inhibition [8] [%],inhibition [9] [%],inhibition [10] [%],inhibition [11] [%],inhibition [12] [%],inhibition [13] [%],inhibition [14] [%],inhibition [15] [%],inhibition [16] [%],inhibition [17] [%],inhibition [18] [%],inhibition [19] [%],inhibition [20] [%]
CCC(=O)Nc1ccc(C)c(-c2ccc(C(=O)NCC3CC3)cc2)c1,1,1.7,4.31,0.67,4.22,3.07,3.74,-0.87,2.6,2.68,3.12,4.01,-4.93,1.46,4.61,4.76,3.97,4.63,2.89,–
O=C1Nc2ccc(I)cc2C1=Cc1cc(Br)c(O)c(Br)c1,5.57,0.14,3.52,-0.02,-1.49,2.03,5.54,-0.2,2.41,3.68,2.36,4.8,3.85,5.52,6.02,15,4.33,–,8.31,-4.08
O=C(Nc1n[nH]c2cc(-c3ccccc3)ccc12)C1CC1,0.83,1.51,12.8,3.64,2.3,0.48,2.82,-4.78,3.71,16.1,1.86,5.44,4.16,1.7,7.16,6.29,6.47,6.53,-0.71,-3.75
Fc1ccc(-c2ncn(CCCN3CCOCC3)c2-c2ccncc2)cc1,0.42,-2.23,3.21,-2.17,0.42,0.43,1.49,-0.81,-0.71,-1.64,-0.25,-0.03,3.48,3.14,0.29,1.33,0.73,0.78,-0.34,-3.55
COc1cc(Nc2ncc(-c3ccccc3)o2)cc(OC)c1OC,1.36,3.9,29.4,8.63,–,61.7,90.8,6.55,-1.23,1.3,11.5,46.6,-2.95,0.62,-1.68,-1.94,-1.66,-1.09,-3.29,14.2
Cc1ccc(C(=O)NC2CCC2)cc1-c1ccc(C(=O)NCC2CC2)cc1,1.12,0.84,4.82,1.31,-0.61,0.07,1.62,-2.49,1.07,1.69,1.57,0.45,3.05,3.75,3.33,2.03,3.91,3.62,-1.45,0.48
c1ccc(Oc2ccc(Nc3ncc(-c4ccccc4)o3)cc2)cc1,3.31,1.2,4.81,1.53,4.46,2.44,13.3,-0.96,2.18,1.97,0.58,-0.25,1.43,0.91,1.29,1.47,2.23,1.97,0.01,0.51
NC(=O)c1cc(-c2ccc(F)cc2)cc(-c2ccncc2)c1N,-0.36,5.32,3.24,0.41,0.85,3.14,2.01,-2.58,4.68,3.84,3.3,8.03,3.36,4.08,6.39,7.79,7.49,7.36,0.54,-6.54
CNC(=O)c1cncc(/C=C/c2c(C)cccc2C)c1,-4.47,6.6,29.6,1.75,1.51,-1.59,1.3,0.52,0.85,2.18,6.81,33,-2.13,-4.22,0.8,5.69,-0.11,2.82,-5.49,3.49
O=C(NCC1CC1)c1ccc(-c2cccc(C(=O)NC3CC3)c2)cc1,0.84,-0.78,4.28,2.16,3.45,1.49,3.46,-5.6,3.93,0.81,-0.02,-2.38,1.15,1.3,3.46,3.07,1.59,1.43,5.36,0.3
O=C1NC(=O)C(c2cccc(Cl)c2)=C1Nc1ccc(Cl)c(C(=O)O)c1,1.23,5.15,1.19,2.61,7.03,3.91,0.25,-1.23,1.77,2.5,4.03,6,4.89,2.76,5.48,2.76,6.61,4.77,2.73,-6.52
NC(=O)Cc1ccccc1Oc1nccc(-c2c(-c3ccc(F)cc3)ncn2C2CCNCC2)n1,0.51,0.84,2.97,0.07,0.23,-1.59,1.61,-2.45,0.04,-0.3,1.2,2.44,2.88,-4.81,3.8,6.06,3.3,4.77,-0.15,-3.58
C/C(Nc1ccc(S(N)(=O)=O)cc1)=C1/C(=O)Nc2ccccc21,3.59,0.92,11.4,10.8,23.6,13.9,62.9,6.88,1.52,16.8,-1.58,14.1,-2.58,0.18,-1.47,0.23,-2.48,-0.68,-5.23,7.17
Clc1ccc(CNc2nccc(-c3cnn4ncccc34)n2)cc1,1.27,3.59,4,-1.24,6.44,1.16,1.79,1.83,1.5,2.27,-0.37,-1.15,–,-0.35,0.05,3.64,0.12,2.83,1.36,2.77
C[C@@H](Oc1cc(-n2cnc3ccc(OCC4CCN(C)CC4)cc32)sc1C(N)=O)c1ccccc1Cl,4.52,2.78,13.7,1.38,-0.37,6.77,16.1,-4.49,2.99,6.74,2.66,15.5,4.61,6.88,8.65,10.6,6.37,5.47,3.88,-8.99
